Hit rate of the full screen: of about 150,000 compounds, about 6,500 (4.3%) were called active. Not shown: some 12% with an inconclusive outcome. The rule behind the calls is not given here. Shown is part of a subset that was picked to be rich in actives.

For the assay, the target named is T1, 15-hydroxyprostaglandin dehydrogenase [NAD(+)] (Homo sapiens) (UniProt P15428).
T1 sequence (whole entry): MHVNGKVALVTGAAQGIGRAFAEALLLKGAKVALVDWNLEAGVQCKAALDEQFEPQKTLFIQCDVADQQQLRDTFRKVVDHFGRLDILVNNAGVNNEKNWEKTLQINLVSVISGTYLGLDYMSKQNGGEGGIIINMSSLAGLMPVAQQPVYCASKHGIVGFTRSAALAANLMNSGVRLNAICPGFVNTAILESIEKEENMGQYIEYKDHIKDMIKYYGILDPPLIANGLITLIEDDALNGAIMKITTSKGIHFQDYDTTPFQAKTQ
Take `O=C(O)c1cc(/N=N\c2ccc(S(=O)(=O)Nc3ccccn3)cc2)ccc1O`: the Potency is 14.1 µM (active).

On to `O=C(O)c1cc(/N=N/c2ccc(S(=O)(=O)Nc3ccccn3)cc2)ccc1O`, for which the Potency is 15.8 µM (active). For `O=C(/C=C\c1ccco1)Nc1nc(-c2ccccc2)cs1`, the Potency entry was “inactive”.

For the origin of these results see ChEMBL document CHEMBL1201862, “PubChem BioAssay data set” (2004).
